Laboratory results: PubChem BioAssay AID504408 (Broad Institute, 2011)
Among all 300,000 compounds or so, about 5,200 (1.7%) were called active. What follows is part of a selection rich in actives, with near analogues and random picks from the rest. A number with no mark means an inactive call.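 How the source made its calls: active means mean replicate activation of at least 50% with a set share of replicates each reaching 50%; inconclusive means only one of those two conditions met; inactive means mean below 50% and too few replicates reaching it.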

Experiment: HSF-1 response element luciferase induction – NIH3T3-HGL cells, MG132 stress, luminescence, single point, primary screen (AID 504408);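 further: 0% = median of the neutral control wells and 100% = twice that signal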
Settings: NIH3T3-HGL HSF-1 luciferase reporter, MG132, 8 h; at 9 µM; active compounds read high; 100% = twice DMSO control signal

Compound	activation
CN(C)CCCNC(=O)/C=C/c1ccc(OCc2c(F)cccc2Cl)cc1	-16.4%
COc1ccc(F)cc1S(=O)(=O)Nc1ccc2c(c1)OCO2	53.7% (active)
CC(C)(C)c1ccc(C(=O)NCCn2c(N)c(C#N)c3nc4ccccc4nc32)cc1	27.2%
O=C1Oc2ccccc2C(=O)/C1=C/c1ccccc1O	-36.2%
CC(C)CC(=O)N/C(N)=N/c1nc2ccccc2s1	10.3%
CC1CCN(c2ccc(-c3ccc(NC(=O)c4ccco4)cc3)nn2)CC1	-39.2%
O=C(c1cc(COc2c(F)cccc2F)on1)N1CCSCC1	13.6%
O=C(Nc1ccccc1-c1nc2ccccc2[nH]c1=O)c1cccs1	-0.37%
CCOc1ccc(S(=O)(=O)N2CCN(C(=S)NCC3CCCO3)CC2)cc1 (stereo not drawn)	-5.36%
Nc1nc(-c2ccccc2)cc(-c2ccccc2)n1	21.8%
O=[N+]([O-])c1ccccc1/C=C/CN1CCC(O)CC1	-18.5%
Nc1ccccc1/C=N\N=C/c1ccccc1N	1.94%
Cc1ccccc1Nc1nc(N)nc(CSc2nnc3ccccn23)n1	-3.03%
CC(C)c1cc(CN2CCOCC2)cc(C(C)C)c1O	4.46%
CCCNC(=O)c1ccc(Cl)c(Cl)c1	8.76%
COC(=O)c1sccc1NC(=O)c1ccc(Cl)cc1	12.5%
COc1ccccc1C(=O)NC(=O)COC(=O)C1CC1	16%
CCOc1ccc(S(=O)(=O)Nc2cccc(C(=O)NCC3(N4CCCCC4)CCCCC3)c2)cc1	-4.45%
O=C(CCCN=C1NS(=O)(=O)c2ccccc21)OCC(=O)c1ccc(F)c(F)c1	-1.2%
O=C(CSc1nnc(-c2c[nH]c3ccccc23)o1)c1ccccc1	54.2% (active)
Cc1ccccc1NC(=O)C1CCCN(C(=O)NCc2ccccc2)C1 (stereo not drawn)	66.9% (active)
CCOc1cc(C(=O)Nc2ccc(S(=O)(=O)Nc3cnc4ccccc4n3)cc2)cc(OCC)c1OCC	9.73%
O=C(O)C(c1ccccc1)N1C(=O)/C(=C\c2ccc(-c3cccc(Cl)c3)o2)SC1=S (stereo not drawn)	-2.76%
O=C(CSCc1ccc(Br)cc1)Nc1ccc(S(=O)(=O)N2CCCCCC2)cc1	25.6%

Compound	activation
CCOC(=O)N1CCN(Cc2nnc(-c3ccccc3Cl)o2)CC1	-16.1%
Cc1ccnc(NC(=O)c2ccoc2C)c1	17.6%
CCOc1cc(/C=C2\SC(N3CCCCC3)=NC2=O)ccc1O	34.2%
Cc1ccc(C)c(NC(=O)COC(=O)Cn2c(C)csc2=O)c1	-8.55%
CC(=NCc1ccc2c(c1)OCO2)C1=C(O)c2ccccc2C1=O	33.7%
CCn1c2ccccc2c2cc(NC(=O)C/C(C)=N/NC(=O)c3ccccc3N)ccc21	87.9% (active)
CCCSc1nc2[nH]ncc2c(=O)[nH]1	-12.9%
Cn1nc(C(F)(F)F)cc1C(=O)O	15.5%
CC1(c2ccccc2)NC(=O)N(CC(=O)Nc2cc(Cl)ccc2N2CCOCC2)C1=O (stereo not drawn)	-13.3%
CCN1CCN(C(=O)N(Cc2ccc(Cl)cc2)S(=O)(=O)c2ccc(C)cc2)CC1	0.289%
CCCCn1c(N)c(N(CCOC)C(=O)c2cccc(OCc3ccccc3)c2)c(=O)[nH]c1=O	-6.35%
CCc1noc(C)c1C(=O)NNC(=O)c1ccc(F)cc1	7.94%
CCCN(CC(=O)Nc1ccccc1OC)C(=O)CCC(=O)c1ccc(F)cc1	-3.54%
Cc1ccc(Cl)c(OCC(=O)N(C)CC(=O)Nc2ccc(N3CCOCC3)cc2)c1	1.72%
O=C(NNC(=O)c1ccco1)Nc1ccccc1	12.4%
CC1Cc2ccccc2N1C(=O)CSc1nc2ccccc2o1 (stereo not drawn)	67.8% (active)
CC(NC(=O)c1ccccc1F)c1cccc2ccccc12 (stereo not drawn)	-4.26%
C=CCOc1cccc(C2C(C(=O)c3ccc(C)o3)=C(O)C(=O)N2c2nnc(C)s2)c1 (stereo not drawn)	-4.03%
S=C1NC(c2ccccc2)=NCN1c1ccc(Br)cc1	55% (active)
Cc1ccc(C)c(OCC(=O)N2CCN(C(=O)c3ccco3)CC2)c1	17%
COc1cccc(N(CC(=O)N2CCc3ccccc3C2)S(C)(=O)=O)c1	69.4% (active)
COc1ccc(CNC(=O)C2CCCC2)cc1	-6.99%
COc1ccccc1-n1nnnc1S(=O)(=O)Cc1ccc(Cl)cc1	235% (active)
S=C(NCc1ccc(Cl)cc1)NC1CCCCC1	18.1%

Compound	activation
Cc1cc(NC(=O)CSC2=NS(=O)(=O)c3cc(Cl)ccc3N2)no1	1.14%
CC(=NCc1ccco1)C1=C(O)c2ccccc2C1=O	106% (active)
Cc1nc2c(c(C)nn2-c2ccccc2)c(C)c1C	-8.62%
COc1ccc(N2CCN(C(=O)c3ccc4c(Cl)c5c(nc4c3)CCCC5)CC2)cc1	-1.04%
CCOC(=O)C1=C(CN2CCc3ccccc32)NC(=O)NC1c1ccc(Cl)cc1 (stereo not drawn)	58.6% (active)
c1ccc(CN=C2Nc3ccccc3CS2)nc1	58% (active)
Cc1ccc(NNC(=O)c2c(F)cccc2Cl)cc1Cl	0.438%
Cc1[nH]c(=O)c(C(=O)/C=C/c2ccccc2)c2c1CCCC2	71% (active)
Cc1onc(C(=O)Nc2ccc3c(c2)OCO3)c1[N+](=O)[O-]	10.2%
O=C(O)C1C2C=CC(C2)C1C(=O)NCc1ccccc1 (stereo not drawn)	-13%
O=C(NCCC1CCCCN1S(=O)(=O)c1ccc(Cl)cc1)C(=O)NCc1ccco1 (stereo not drawn)	22.8%
N#Cc1ccc(C2N=C(c3ccccc3)NO2)cc1 (stereo not drawn)	56.2% (active)
O=C1CCCCC1Sc1ccc(Cl)cc1[N+](=O)[O-] (stereo not drawn)	8.24%
O=C(OCCOCn1cc(Br)c(=O)[nH]c1=O)c1ccccc1	-0.69%
COc1ccc(C(=O)Nc2c(Cl)cc(Cl)cc2C(=O)N2CCC(C)CC2)cc1	18%
Cc1cc(=O)oc2c(C)c(OCC(=O)NCCc3ccc(S(N)(=O)=O)cc3)ccc12	-4.95%
Cc1cccc(N2C(=O)SC(N(CC(=O)O)c3cccc(C)c3)C2=O)c1 (stereo not drawn)	17.2%
CCOC(=O)C1=C(c2ccccc2)NC(=S)NC1c1ccc(Cl)cc1 (stereo not drawn)	63.5% (active)
Cc1cc(C)n2nc(C(=O)OCC(=O)N(CCC#N)c3ccc(F)cc3)nc2n1	12.7%
O=[N+]([O-])c1ccc(S(=O)(=O)Nc2cccc(-c3ccc(N4CCCC4)nn3)c2)cc1	-7.69%
CCOC(=O)c1c(NC(=O)CN2C(=O)NC3(CCC(C)CC3)C2=O)sc(C)c1CC (stereo not drawn)	2.47%
C(=N\Nc1ccc2ccccc2n1)/c1ccc2c(c1)OCO2	-41.8%
CCOc1cc(C(C(=O)NCC2CCCO2)N(C(=O)Cn2nnc3ccccc32)c2cccc(OC)c2)ccc1O (stereo not drawn)	-1.11%
Cc1ccc(F)c(NC(=O)CCOc2ccccc2C)c1	7.19%

Compound	activation
CC(C)OC(=O)c1ccc(COc2ccc3ccc(=O)oc3c2)o1	65.7% (active)
CCOC(=O)N1CCN(C(=O)CSc2nc(=O)n3cccc(C)c3n2)CC1	-0.428%
Cc1ccc(S(=O)(=O)N2CCC(C(=O)OCC(=O)N(C)c3ccccc3)CC2)cc1C	-10.4%
O=C(Nc1cccc2ncccc12)c1ccc(-c2ccc(Cl)cc2Cl)o1	38.2%
N[C@@H](Cc1ccccc1)C(=O)N1CCOCC1	-19.9%
Cc1ccc(OC(=O)c2cc3ccccc3o2)cc1	5.61%
CC(=O)Nc1cccc(C(=O)OCC(=O)NCc2cc(C)c(O)c(C)c2)c1	3.6%
O=C(COc1ccccc1)Nc1cc2c3c(c1)CC(=O)N3CCC2	5.75%
CC(=O)Nc1ccc(C(=O)Nc2cccc(S(=O)(=O)NC3=NCCC3)c2)cc1	-9.72%
CN(C)CCN(C(=O)CN1C(=O)c2ccccc2C1=O)c1nc2cc3c(cc2s1)OCCO3	16%
CC(=O)NC(Cc1c[nH]c2ccccc12)C(=O)O (stereo not drawn)	56% (active)
CCc1cc(C(N)=O)c(NC(=O)c2ccc(OC)cc2)s1	15.1%
O=C(CNC(=O)c1cc2c(s1)CCC2)Nc1ccccc1Br	14.7%
CN(/N=C/c1ccccc1)C(=S)c1ccccc1	9.01%
CCOC(=O)/C(C#N)=C/c1ccc(N2CCCCC2)cc1	54.1% (active)
CCN1C(=O)[C@@H]2[C@@H](c3ccc(-c4ccccc4)cc3)N3CCCC[C@@]3(C(=O)OC)[C@@H]2C1=O	16.1%
CC1(C)CCSC(/C=C/c2ccccc2)=N1	172% (active)
Nc1ccc(C(=O)N2CCN(S(=O)(=O)c3ccc(Cl)cc3)CC2)cc1[N+](=O)[O-]	17.9%
Cc1ccc(C(=O)CN2C(=O)NC3(CCc4ccccc43)C2=O)c(C)c1 (stereo not drawn)	0.629%
Cc1ccc2nc(SCC(=O)NC3CCCC3)[nH]c2c1	7.63%
CC(=O)c1nn(-c2ccc(C)cc2)cc1C(=O)c1cccc(Br)c1	-31.9%
